The values that follow come from the antibiotic and cytotoxicity screens of Wong et al. (2023).

The structures appear in SMILES notation. Out of some 39,000 compounds screened, about 3,300 (8.5%) were called active. Shown is part of a subset that was picked to be rich in actives.

For the assay, the system named is HepG2. Description: cytotoxicity call (relative viability < 0.9). The settings on record: 10 µM.
As to `CN1CCN(C(=O)C[C@@H]2C[C@H]3c4cc(NC(=O)c5ccc6c(c5)OCO6)ccc4O[C@H]3[C@H](CO)O2)CC1`, the cytotoxicity call is “inactive”.

For `COC(=O)c1c2oc(c1C(=O)OC)C(=O)N[C@H](Cc1ccccc1)Cn1cc(nn1)CNC(=O)[C@@H](Cc1ccccc1)NC(=O)N[C@@H](COC(=O)NCCCCCC(=O)NO)CC2`, the cytotoxicity call was “inactive”.

For the compound `C[C@H](CO)N1C[C@H](C)[C@@H](CN(C)Cc2ccc(C(F)(F)F)cc2)Oc2ccc(NC(=O)Cc3ccccc3)cc2C1=O`, the cytotoxicity call is “inactive”.

In the case of `CCS(=O)(=O)Nc1ccc2c(c1)C(=O)N(C)[C@@H]1CC[C@@H](CC(=O)N[C@@H]3CCN(Cc4ccccc4)C3)O[C@@H]1CO2`, the cytotoxicity call was “inactive”.

As to `C/C=C/c1ccc([C@@H]2[C@H](CO)N(S(=O)(=O)CC)C23CN(C(=O)CN(C)C)C3)cc1`, the cytotoxicity call is “inactive”.

As for `CN(C)CC#Cc1ccc([C@H]2[C@@H](CO)N3CCCCN(C(=O)CN(C)C)C[C@H]23)cc1`, the cytotoxicity call is “inactive”.

Turning to `C[C@@H]1CCCCO[C@H](CN(C)C(=O)Cc2ccccc2)[C@H](C)CN([C@@H](C)CO)C(=O)c2cc(NS(=O)(=O)c3ccc(Cl)cc3)ccc2O1`, the cytotoxicity call is “inactive”.

Turning to `Nn1c([C@@H](O)c2ccccc2)n[nH]c1=S`, the cytotoxicity call is “inactive”.

`C[C@@H]1CCCCO[C@H](CN(C)C(=O)C2CCCCC2)[C@@H](C)CN([C@@H](C)CO)C(=O)c2cc(NC(=O)NC3CCCCC3)ccc2O1`: the cytotoxicity call is “inactive”.

As for `C[C@@H]1CN([C@@H](C)CO)C(=O)c2cc(NC(=O)C3CC3)ccc2O[C@@H]1CN(C)S(=O)(=O)c1ccc(Cl)cc1`, the cytotoxicity call is “inactive”.

For `O=C(CN1CCOCC1)NCC[C@H]1CC[C@H](NC(=O)c2ccc3c(c2)OCO3)[C@H](CO)O1`, the cytotoxicity call is “inactive”.

As to `COc1ccc(S(=O)(=O)N(C)C[C@H]2OCCCC[C@@H](C)Oc3ccc(NS(=O)(=O)c4cn(C)cn4)cc3C(=O)N([C@H](C)CO)C[C@H]2C)cc1`, the cytotoxicity call is “active”.

With `C[C@H]1[C@H]([Si](C)(C)F)[C@@H](CCO)O[C@]12C(=O)N(Cc1cccc(N3C(=O)COc4ccccc43)c1)c1ccccc12`, the cytotoxicity call was “inactive”.

Regarding `C[C@H]1CN([C@@H](C)CO)C(=O)c2cc(NC(=O)CCC(F)(F)F)ccc2O[C@H]1CN(C)Cc1ccc(Cl)c(Cl)c1`, the cytotoxicity call is “inactive”.

Turning to `C[C@@H]1CN([C@@H](C)CO)C(=O)c2cccc(NC(=O)c3ccncc3)c2O[C@H]1CN(C)Cc1ccc2c(c1)OCO2`, the cytotoxicity call is “inactive”.

As to `CC(C)NC(=O)Nc1ccc2c(c1)C(=O)N([C@@H](C)CO)C[C@H](C)[C@@H](CN(C)S(=O)(=O)c1ccc(F)cc1)O2`, the cytotoxicity call was “inactive”.

Take `C[C@@H]1CN([C@@H](C)CO)C(=O)c2cc(NC(=O)Nc3ccc(C(F)(F)F)cc3)ccc2O[C@@H](C)CCCCO[C@H]1CN(C)Cc1ccncc1`: the cytotoxicity call is “inactive”.

With `O=c1[nH]cc(F)c(=O)[nH]1` [listing 2 of 2 here], the cytotoxicity call was “active”.

Regarding `C[C@@H]1CN([C@@H](C)CO)C(=O)c2cc(NS(=O)(=O)c3cccs3)ccc2O[C@@H](C)CCCCO[C@H]1CN(C)Cc1ccccc1`, the cytotoxicity call is “active”.

For `C[C@@H]1CCCCO[C@H](CN(C)Cc2ccc(Cl)c(Cl)c2)[C@@H](C)CN([C@H](C)CO)C(=O)c2cc(NS(=O)(=O)c3ccccc3)ccc2O1`, the cytotoxicity call is “inactive”.

As to `CCOC(=O)CCCCCC(=O)Nc1ccc2c(c1)C(=O)N([C@@H](C)CO)C[C@H](C)[C@H](CN(C)S(C)(=O)=O)O2`, the cytotoxicity call is “inactive”.

As for `C#CCN1[C@H](/C=C/C2CC2)[C@H](Cc2ccccc2)OC(=O)[C@@H]1Cc1ccc(-n2cc(COc3ccccc3/C=C(C)/C=C/C(=O)NO)nn2)cc1`, the cytotoxicity call was “active”.

On to `CN(C)S(=O)(=O)N1C[C@H]2C[C@H](C(=O)Nc3cccnc3)[C@@H](C1)O2`, for which the cytotoxicity call was “inactive”.

For the compound `Cc1cnc(CNC(=O)c2c(=O)c3ccc(N4CCCN(C)CC4)nc3n3c2sc2ccccc23)cn1`, the cytotoxicity call was “inactive”.

Regarding `COc1ccc(S(=O)(=O)Nc2cccc3c2O[C@H](CN(C)S(=O)(=O)c2ccccc2)[C@@H](C)CN([C@@H](C)CO)C3=O)cc1`, the cytotoxicity call was “inactive”.

With `O=c1[nH]cc(F)c(=O)[nH]1` [listing 1 of 2 here], the cytotoxicity call was “active”.

`CCCNc1nc(=O)c(C)n[nH]1`: the cytotoxicity call was “inactive”.

For the compound `C[C@H]1CN([C@@H](C)CO)C(=O)c2cccc(NC(=O)C3CCCCC3)c2O[C@H]1CN(C)Cc1ccc(C(=O)Nc2ccccc2N)cc1`, the cytotoxicity call was “active”.

As to `CC(C)(O)[C@@H]1CC[C@]2(CO)[C@@H](O)CC[C@](C)(O)[C@H]2[C@@H]1O[C@@H]1O[C@H](CO)[C@@H](O)[C@H](O)[C@H]1O`, the cytotoxicity call was “inactive”.

On to `CC(C)=CCC/C(C)=C/CC1=C(C)C(=O)c2ccccc2C1=O`, for which the cytotoxicity call was “inactive”.

For `CC(C)=CCC/C(C)=C/CC/C(C)=C/CCC(=O)OC/C=C(\C)CCC=C(C)C`, the cytotoxicity call is “inactive”.

For the compound `C[C@@H]1CN([C@@H](C)CO)C(=O)c2cc(NC(=O)Cc3cn(C)c4ccccc34)ccc2O[C@H]1CN(C)Cc1ccc(Oc2ccccc2)cc1`, the cytotoxicity call was “inactive”.

As to `C[C@@H]1CN([C@@H](C)CO)S(=O)(=O)c2ccc(C#CC3(O)CCCC3)cc2O[C@H]1CN(C)C(=O)c1ccccc1`, the cytotoxicity call was “inactive”.

As for `C[C@H]1CN([C@@H](C)CO)C(=O)Cc2cc(NC(=O)Nc3ccc4c(c3)OCO4)ccc2O[C@H]1CN(C)Cc1ccc(C(F)(F)F)cc1`, the cytotoxicity call is “active”.

Turning to `CC1(C)CC[C@]2(C(=O)O[C@@H]3O[C@H](CO)[C@@H](O)[C@H](O)[C@H]3O)CC[C@]3(C)C(=CC[C@H]4[C@@]5(C)CC[C@@H](O[C@@H]6O[C@H](C(=O)O)[C@@H](O[C@@H]7OC[C@@H](O)[C@H](O)[C@H]7O)[C@H](O[C@@H]7OC[C@](O)(CO)[C@H]7O)[C@H]6O)C(C)(C)[C@@H]5CC[C@]43C)[C@@H]2C1`, the cytotoxicity call was “inactive”.

On to `COc1ccc(NC(=O)Nc2ccc3c(c2)C(=O)N([C@@H](C)CO)C[C@H](C)[C@@H](CN(C)Cc2ccc(Cl)c(Cl)c2)O3)cc1`, for which the cytotoxicity call was “inactive”.

Take `O=C(C[C@H]1CC[C@@H]2[C@H](COC[C@H](O)CN2C(=O)Nc2ccc(Cl)c(Cl)c2)O1)NCc1ccncc1`: the cytotoxicity call was “inactive”.

Turning to `Cc1ccc(S(=O)(=O)N(C)C[C@@H]2OCCCC[C@@H](C)Oc3ccc(NC(=O)Cc4ccccc4)cc3C(=O)N([C@@H](C)CO)C[C@@H]2C)cc1`, the cytotoxicity call is “inactive”.

Regarding `C[C@@H]1CN([C@H](C)CO)C(=O)Cc2cc(NC(=O)Cn3cnnn3)ccc2O[C@@H]1CN(C)C(=O)Nc1ccc(F)cc1`, the cytotoxicity call is “inactive”.

In the case of `O=C(C[C@H]1CC[C@H]2[C@@H](COC[C@@H](O)CN2S(=O)(=O)c2cccc(F)c2)O1)NCc1ccncn1`, the cytotoxicity call is “inactive”.

Regarding `COc1ccc(S(=O)(=O)N(C)C[C@@H]2Oc3ccc(NC(=O)Cn4cnnn4)cc3C(=O)N([C@H](C)CO)C[C@H]2C)cc1`, the cytotoxicity call was “inactive”.

On to `Cc1ccc(S(=O)(=O)N(C)C[C@@H]2Oc3ncc(C#CC4(O)CCCC4)cc3C(=O)N([C@@H](C)CO)C[C@H]2C)cc1`, for which the cytotoxicity call is “inactive”.

Turning to `C=CC1CN2CCC1CC2C(O)c1ccnc2ccc(OC)cc12.Cl` (centres undefined), the cytotoxicity call was “active”.

Regarding `C[C@H]1CN([C@@H](C)CO)C(=O)c2cccc(NC(=O)Nc3cccc4ccccc34)c2O[C@@H]1CN(C)S(=O)(=O)c1ccc(F)cc1`, the cytotoxicity call is “active”.

Consider `O=C1O[C@@H](c2ccccc2)[C@@H](c2ccccc2)N2[C@@H](c3ccc(O)cc3)[C@]3(C(=O)Nc4ccccc43)[C@@H](C(=O)Nc3nc4ccccc4s3)[C@H]12`, for which the cytotoxicity call was “inactive”.

Consider `COc1cc(-c2coc3cc(O[C@@H]4O[C@H](CO)[C@@H](O)[C@H](O)[C@H]4O)c(OC)c(O)c3c2=O)cc(O)c1OC`, for which the cytotoxicity call is “inactive”.

`C[C@@H]1CN([C@H](C)CO)C(=O)c2cc(NC(=O)Nc3ccc(C(F)(F)F)cc3)ccc2O[C@H]1CN(C)C(=O)Nc1cccc2ccccc12`: the cytotoxicity call is “active”.

On to `COc1cccc(-c2ccc3c(c2)O[C@@H](CN(C)C(=O)C2CC2)[C@@H](C)CN([C@H](C)CO)S3(=O)=O)c1`, for which the cytotoxicity call is “inactive”.

On to `O=C(C[C@@H]1C[C@H]2c3cc(NC(=O)Nc4ccccc4F)ccc3O[C@H]2[C@H](CO)O1)NCc1ccc(Oc2ccccc2)cc1`, for which the cytotoxicity call is “inactive”.

For the compound `O=C(CCCCCNC(=O)OCCCCO[C@@H]1C[C@H](C2CCCCC2)C=C(C(=O)N2CCOCC2)O1)NO`, the cytotoxicity call was “inactive”.

As to `C[C@@H]1CCCCO[C@@H](CN(C)S(=O)(=O)c2cccs2)[C@H](C)CN([C@H](C)CO)C(=O)c2cc(NC(=O)NC3CCCCC3)ccc2O1`, the cytotoxicity call was “active”.

For `COc1ccc(CN(C)C[C@@H]2OCCCC[C@H](C)Oc3ccc(NS(=O)(=O)c4ccc(C)cc4)cc3C(=O)N([C@H](C)CO)C[C@H]2C)cc1`, the cytotoxicity call was “inactive”.

As for `C[C@@H]1CN([C@@H](C)CO)C(=O)Cc2cc(NC(=O)Nc3ccccc3)ccc2O[C@H]1CN(C)C(=O)Nc1cccc2ccccc12`, the cytotoxicity call is “inactive”.

`C[C@H](CO)N1C[C@H](C)[C@@H](CN(C)S(=O)(=O)c2ccc(F)cc2)Oc2ncc(-c3ccncc3)cc2C1=O`: the cytotoxicity call was “inactive”.

As for `C[C@@H]1CN([C@@H](C)CO)C(=O)c2cc(NS(=O)(=O)c3ccccc3)ccc2O[C@@H]1CN(C)Cc1ccc(Oc2ccccc2)cc1`, the cytotoxicity call is “active”.

Take `C[C@H]1CN([C@@H](C)CO)C(=O)c2cc(NC(=O)Nc3ccc(F)cc3)ccc2O[C@@H]1CN(C)Cc1ccc(C(F)(F)F)cc1`: the cytotoxicity call is “inactive”.

With `C[C@@H]1CN([C@@H](C)CO)C(=O)Cc2cc(NC(=O)Nc3ccc4c(c3)OCO4)ccc2O[C@@H]1CN(C)Cc1ccc(C(=O)Nc2ccccc2N)cc1`, the cytotoxicity call was “active”.

Consider `C[C@H]1CN([C@@H](C)CO)C(=O)Cc2cc(NC(=O)Cc3cn(C)c4ccccc34)ccc2O[C@H]1CN(C)Cc1ccc(Cl)c(Cl)c1`, for which the cytotoxicity call is “inactive”.

On to `C[C@H](CO)N1C[C@H](C)[C@@H](CN(C)Cc2ccc(Oc3ccccc3)cc2)Oc2c(NC(=O)Nc3ccc4c(c3)OCO4)cccc2C1=O`, for which the cytotoxicity call is “inactive”.

Turning to `Cc1noc(C)c1S(=O)(=O)Nc1ccc2c(c1)C(=O)N([C@H](C)CO)C[C@@H](C)[C@H](CN(C)Cc1ccccc1)OCCCC[C@H](C)O2`, the cytotoxicity call was “inactive”.

On to `C[C@H]1CN([C@@H](C)CO)C(=O)c2cccc(NC(=O)c3ccncc3)c2O[C@@H]1CN(C)Cc1ccc(Oc2ccccc2)cc1`, for which the cytotoxicity call was “inactive”.

For `OCc1ccc(O)cc1`, the cytotoxicity call was “inactive”.

For `CCCC#Cc1cnc2c(c1)C(=O)N([C@@H](C)CO)C[C@@H](C)[C@H](CN(C)C(=O)c1ccc3c(c1)OCO3)O2`, the cytotoxicity call was “inactive”.

With `C[C@@H]1CN([C@@H](C)CO)C(=O)c2cc(NC(=O)CCC(F)(F)F)ccc2O[C@@H](C)CCCCO[C@H]1CN(C)Cc1ccc2c(c1)OCO2`, the cytotoxicity call was “inactive”.

For the compound `C[C@@H]1CN([C@H](C)CO)C(=O)c2c(c3ccccc3n2C)-c2ccccc2CO[C@@H]1CN(C)Cc1ccc(-c2ccccc2)cc1`, the cytotoxicity call is “inactive”.

Turning to `CCS(=O)(=O)NCc1nccc(N(C)C)n1`, the cytotoxicity call was “inactive”.

In the case of `C=CC[C@H](CC(=O)N(CCO)Cc1ccccc1)C(=O)N[C@H](COC(=O)[C@@H](CC=C)Cc1ccc(F)cc1)Cc1c[nH]c2ccccc12`, the cytotoxicity call is “inactive”.

Turning to `CCNC(=O)[C@H]1[C@H](CO)[C@H]2Cn3c(ccc(-c4ccc(OC)cc4)c3=O)[C@@H]1N2S(C)(=O)=O`, the cytotoxicity call was “inactive”.

Regarding `C[C@H](CO)N1C[C@H](C)[C@@H](CN(C)Cc2ccc(Cl)c(Cl)c2)Oc2ccc(NS(=O)(=O)c3ccc(F)cc3)cc2CC1=O`, the cytotoxicity call is “inactive”.

For `CCOC(=O)c1cc2c(c(-c3ccccc3)n1)[C@@H](CCO[Si](C)(C)C(C)(C)C)N([S@](=O)C(C)(C)C)C2`, the cytotoxicity call is “inactive”.

Take `O=C(N/N=C/[C@H](O)[C@@H](O)[C@@H](O)[C@H](O)C(=O)O)c1ccccc1O`: the cytotoxicity call was “active”.

`C[C@H](CO)N1C[C@H](C)[C@@H](CN(C)CC2CC2)OCCCC[C@H](C)Oc2ccc(NC(=O)Nc3ccc(C(F)(F)F)cc3)cc2C1=O`: the cytotoxicity call is “inactive”.
